{"source": "PubChem BioAssay AID1347383", "about": "(Zoeller Lab, School of Medicine, Boston University, 2020)", "note": "Activity calls are given as the source filed them.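 Rule for the calls: active = cell survival after UV exposure 2 SD above solvent-only control wells at 10 µM, confirmed on one or two repeats; inactive = the rest.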"}
{"test": "protection of CHO cells from pyrene-fatty acid UV killing, primary screen, phospholipid biosynthesis inhibitor project, ZR-82 cells, Analyticon library, screen 2 (AID 1347383);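 note: survival reflects blocked phospholipid synthesis cutting uptake of the phototoxic fatty acid; compound and fatty acid exposure 3 h then viability read next day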", "settings": "ZR-82 CHO cells, CellTiter Blue, at 10 µM, peroxisome-deficient CHO-K1 variant, with DGAT-1, DGAT-2 and ACAT inhibitors"}
{"smiles": "CC1=C2C[C@]3(C)C(=O)C[C@@H](C(C)C)[C@H]3C/C=C(/C)[C@@H]2CC1=O", "outcome": "inactive"}
{"smiles": "COc1cc(OC)c(C(O)C(C)O)cc1OC", "note": "(centres undefined)", "outcome": "inactive"}
{"smiles": "C[C@]1(C=O)[C@H]2CC[C@]3(C)O[C@@]14C(=O)c1cc(O)ccc1C(=O)C4=C[C@@H]23", "outcome": "inactive"}
{"smiles": "COc1cc(=O)oc(C(C)C(C)O)c1CO", "note": "(centres undefined)", "outcome": "inactive"}
{"smiles": "CC/C=C/C=C/C1(C)OC(=O)C(C(C)=O)=C1O", "note": "(centres undefined)", "outcome": "inactive"}
{"smiles": "CC[C@H](C)/C=C(C)/C=C/C1=CC2=CC(=O)[C@]3(C)OC(=O)[C@@H](C(C)=O)[C@@H]3C2=CO1", "outcome": "inactive"}
{"smiles": "CC1(C)C2CC[C@]3(C)C(C(=O)C=C4[C@H]5C[C@@](C)(C(=O)O)CC[C@]5(C)CC[C@]43C)[C@@]2(C)CC[C@@H]1O", "note": "(some centres undefined)", "outcome": "inactive"}
{"smiles": "CC1=CC2=C(C=O)C(=O)[C@](C)(O)[C@@H](O)C2=CO1", "outcome": "inactive"}
{"smiles": "CC1=CCC(C(C)C)c2cc(C)c(O)cc21", "note": "(centres undefined)", "outcome": "inactive"}
{"smiles": "C[C@@H]1O[C@@H](Oc2ccc(-c3coc4cc(O[C@@H]5O[C@@H](C)[C@H](O)[C@@H](O)[C@H]5O)ccc4c3=O)cc2)[C@H](O)[C@H](O)[C@H]1O", "outcome": "inactive"}
{"smiles": "COc1c2c(nc3occc13)C(CC=C(C)C)(OC)C(O)CC2", "note": "(centres undefined)", "outcome": "inactive"}
{"smiles": "CC1CCC2C(C(=O)O)=CC3C(O)C(C)(C)CC123", "note": "(centres undefined)", "outcome": "inactive"}
{"smiles": "Nc1ccn(C2CC(O)C(CO)O2)c(=O)n1", "note": "(centres undefined)", "outcome": "inactive"}
{"smiles": "C=C(C(=O)OC)[C@@H]1CC=C2C=CC(=O)[C@H](C)[C@@]2(C)C1", "outcome": "inactive"}
{"smiles": "O=C1NC(Cc2ccccc2)C(=O)N2CCCC12", "note": "(centres undefined)", "outcome": "inactive"}
{"smiles": "CC(C)c1ccc2c(c1)CCC1[C@](C)(C(=O)O)CCC[C@]21C", "note": "(some centres undefined)", "outcome": "inactive"}
{"smiles": "CC1(O)CCC2C(C3C1CCC3(C)O)C2(C)C", "note": "(centres undefined)", "outcome": "inactive"}
{"smiles": "Cc1ccc(C(C)C)c(O)c1", "outcome": "inactive"}
{"smiles": "OC1c2ccccc2-c2c3c(cc4c2C1NCC4)OCO3", "note": "(centres undefined)", "outcome": "inactive"}
{"smiles": "COC1=CC(=O)CC(C)C12Oc1cc(OC)cc(OC)c1C2=O", "note": "(centres undefined)", "outcome": "inactive"}
{"smiles": "O=C1CC(c2ccc(O)cc2)Oc2cc(O)ccc21", "note": "(centres undefined)", "outcome": "inactive"}
{"smiles": "COC(=O)CCC(=O)OC[C@]1(C)CCC[C@@]2(C)C3CC[C@]4(C)C=CC3(CCC12)C4", "note": "(some centres undefined)", "outcome": "inactive"}
{"smiles": "Nc1c(O)cccc1C(=O)O", "outcome": "inactive"}
{"smiles": "CC(C)=CCCC1=CC(=O)OC1O", "note": "(centres undefined)", "outcome": "inactive"}
{"smiles": "COc1cc(O)cc2c1C(=O)CC(c1ccc(O)cc1)O2", "note": "(centres undefined)", "outcome": "inactive"}
{"smiles": "OCCc1ccc(O)cc1", "outcome": "inactive"}
{"smiles": "O=c1ccc2cc3ccoc3cc2o1", "outcome": "inactive"}
{"smiles": "C=C[C@H]1CN2CC[C@H]1C[C@@H]2C(O)c1ccnc2ccc(OC)cc12", "note": "(some centres undefined)", "outcome": "inactive"}
{"smiles": "O=c1c(-c2ccc(O)cc2)coc2cc(O)ccc12", "outcome": "inactive"}
{"smiles": "CC(C)(O)C1OC1C1=CC(=O)C2(C)OC2C1O", "note": "(centres undefined)", "outcome": "inactive"}
{"smiles": "C[C@@H]1O[C@@H](Oc2c(-c3ccc(O)c(O)c3)oc3cc(O)cc(O)c3c2=O)[C@H](O)[C@H](O)[C@H]1O", "outcome": "inactive"}
{"smiles": "CCC(=O)C1OC(O)(CCC2=CCOC2=O)C2(C)CCCC(C)(C)C12", "note": "(centres undefined)", "outcome": "inactive"}
{"smiles": "CCC(C)C(=O)OC1CCCC2C=CC(C)C(CCC(O)CC(O)CC(=O)O)C21", "note": "(centres undefined)", "outcome": "inactive"}
{"smiles": "CC(=O)OC/C(=C\\COc1cc(=O)oc2cccc(C)c12)CCC=C(C)C", "outcome": "inactive"}
{"smiles": "COc1cc2ccc(=O)oc2cc1OC", "outcome": "inactive"}
{"smiles": "Oc1cc(O)c2c(c1)O[C@H](c1ccc(O)c(O)c1)[C@H](O)C2", "outcome": "inactive"}
{"smiles": "O=C1NC(Cc2c[nH]c3ccccc23)C(=O)NC1Cc1ccccc1", "note": "(centres undefined)", "outcome": "inactive"}
{"smiles": "COc1cc(/C=C(/C)C(C)Cc2ccc(O)c(OC)c2)ccc1O", "note": "(centres undefined)", "outcome": "inactive"}
{"smiles": "O=C(/C=C/C=C/c1ccc2c(c1)OCO2)N1CCCCC1", "outcome": "inactive"}
